From PubChem BioAssay
This is a sample that favours compounds with a hit; in the whole collection about 5.7% have one here.
DRD3 antagonist: D3 dopamine receptor (human) antagonism. P35462. D3R cells, DiscoveRx beta-arrestin luminescence, antagonist mode; active compounds read low. max response, negative = inhibition, %. 360,000 compounds, 2.5% hits. AID 652054; in the data active = max response below about -50%; inconclusive = no clear call, values can overlap the other calls; note: % is set by controls: 0 for no effect and ±100 for the full control effect
Target sequence (P35462 whole entry, looked up): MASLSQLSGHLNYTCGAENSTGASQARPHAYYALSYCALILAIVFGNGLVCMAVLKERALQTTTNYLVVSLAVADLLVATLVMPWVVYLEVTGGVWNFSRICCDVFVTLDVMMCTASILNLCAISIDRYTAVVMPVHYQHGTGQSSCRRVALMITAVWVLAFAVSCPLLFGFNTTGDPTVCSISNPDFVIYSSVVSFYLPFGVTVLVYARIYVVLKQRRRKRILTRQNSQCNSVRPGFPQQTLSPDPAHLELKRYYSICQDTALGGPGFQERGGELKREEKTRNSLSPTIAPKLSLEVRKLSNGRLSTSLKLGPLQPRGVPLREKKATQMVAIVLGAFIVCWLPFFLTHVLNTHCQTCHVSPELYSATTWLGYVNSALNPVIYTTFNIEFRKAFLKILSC
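Cells expressing the human receptor were seeded at 1500 cells/well, incubated overnight at 37 degrees C in 5% CO2, then exposed to library compounds with dopamine controls for 90 minutes at 37 degrees C before luminescent detection.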
GLP1R inv ag: GLP-1 receptor (human) inverse agonism; Potency, µM (series often up to 38.3 µM), for the others: at the top dose activity change, negative = inhibition, actives largely listed as inhibitors; P43220; HEK293 GLP-1R CRE-luciferase, luminescence, 24 h; GLP-1R form is constitutively active; 410,000 compounds, 1.6% hits; note: potency is the fitted concentration of half-maximal effect; % is set by controls: 0 for no effect and ±100 for the full control effect; nearly all actives have a fitted effect of over 55% in size
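qHTS in 1536-well format: reporter HEK293 cells expressing constitutive GLP-1R activity in DMEM + 10% Nu serum, 24 hr with compounds at 37 deg C, luminescence read after 12 min with detection reagent.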
GLP-1R agonist: agonists of human GLP-1 receptor; 380,000 compounds, 0.007% hits; HEK293 GLP-1R CRE-luciferase, luminescence, 4-6 h; cells express a hypersensitive GLP-1R form; Potency, µM (doses to about 45.6 µM), for the others: at the top dose activation, hits mostly activators; AID 624172; note: potency is the fitted concentration of half-maximal effect; % of control where 0% means no effect
GLP1R cytotox: cytotoxicity in counter-screen for GLP-1R inverse agonists; 410,000 compounds, 0.13% hits; AID 624418; HEK293 cAMP-luciferase reporter cells, luminescence, 24 h; Potency, µM (top dose mostly 38.3 µM), inactives show at the highest dose activity change, negative = inhibition, usual class: inhibitors;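 note: loss of luciferase light is scored as toxicity; potency is the fitted concentration of half-maximal effect; % is set by controls: 0 for no effect and ±100 for the full control effect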
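Seeding density was 200 cells/uL; after overnight-length (12 h) culture, 23 nL compounds went on for 24 h at 37 °C. Readout used a luciferase detection reagent, luminescence taken after 12 min at room temperature.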
ClpP mod: qHTS Assay for Activators of ClpP; AID 651965, 2013; Potency, µM (series often up to 57.5 µM), inactives show at the highest dose activity change, negative = active; 340,000 compounds, 1.9% hits; ATP-dependent Clp protease proteolytic subunit (Bacillus subtilis (strain 168)), P80244; purified B. subtilis ClpP, FRET peptide cleavage, 20 min; active = well fitted falling curve with a large enough effect; inconclusive = small, poorly fitted or top-dose-only effect; inactive = no such curve, though single readings can be large or run the other way; note: potency is the fitted concentration of half-maximal effect; the source files actives as falling curves though it sought activators and does not explain the sign; nearly all actives have a fitted effect of over 65% in size
Target sequence (P80244 whole entry, looked up): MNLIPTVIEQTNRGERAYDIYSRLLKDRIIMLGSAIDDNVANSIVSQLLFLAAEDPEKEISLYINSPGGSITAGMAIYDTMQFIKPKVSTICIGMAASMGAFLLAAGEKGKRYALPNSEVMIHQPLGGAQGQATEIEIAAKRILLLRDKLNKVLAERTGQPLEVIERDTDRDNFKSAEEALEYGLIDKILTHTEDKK
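ClpP 10 microg/mL final, pH 8 Tris/KCl buffer with BSA, glycerol, Tween-20; compound pinned in; FRET-FV substrate; RT 20 min; Ex320/Em430; ΔFRET vs ADEP 5.8 microM, DMSO, no enzyme.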
D3 ag: D3 dopamine receptor (human) agonism; P35462; D3R DiscoveRx beta-arrestin cells, luminescence, 90 min; max activation, %; 410,000 compounds, 0.58% hits; AID 652048; in the data active = max activation above about 30%; note: 0% is about no effect
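Agonist mode: compounds and dopamine controls were applied to plated cells for 90 min at 37 degrees C after an overnight attachment at 1500 cells/well. Luminescent read-out followed 30 - 60 minutes at room temperature with DiscoveRx detection reagent.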
Numbers without * were called inactive; ? = inconclusive; / = not tested or not shown. Unless noted, calls come from the whole dose curve; as a rule, active = well fitted curve in the direction sought with a large enough effect; inconclusive = small, poorly fitted or top-dose-only effect, or another doubt; inactive = no such curve, though single readings can be large; an effect the other way counts as inactive or inconclusive.

SMILES | DRD3 antagonist | GLP1R inv ag | GLP-1R agonist | GLP1R cytotox | ClpP mod | D3 ag
O=C(/C=C/c1ccccc1)CCN1CCCCC1 | -87.7* | ? | -6.9% | ? | / | -20.9
COc1ccc(NC(=O)c2ccc(NC(=O)CCS(=O)(=O)c3cccs3)cc2)cc1Cl | / | ? | / | -15.0% | -1.0% | 26.4
CCOc1ccc(-c2csc(NC(=O)CSC3=NC(=O)CN3C(C)=O)n2)c2ccccc12 | -13.0 | 21.6% | 1.6% | 2.9% | -0.4% | -16.8
COc1ccc(/C=C/C(=O)O)cc1 | 13.2 | 10.6% | -3.5% | 3.7% | -6.3% | -11.1
COc1cccc(CNC(=O)CCC2CCCN(C/C=C/c3ccccc3OC)C2)c1 (centres undefined) | -54.6* | ? | -9.1% | ? | -1.3% | -12.8
Cc1ccc(NC(=O)C2CC(=O)N(c3ccc4c5c(cccc35)CC4)C2)cc1 (centres undefined) | -1.0 | 10µM* | -4.8% | -13.1% | 1.1% | 3.7
Oc1ccc(Nc2nc(N3CCCC3)c3ccccc3n2)cc1 | -70.6* | ? | -15.5% | -10.8% | -2.4% | -1.2
COc1ccc2sc(N(CCN(C)C)C(=O)/C=C/c3cccs3)nc2c1 | -86.0* | ? | -5.9% | ? | 1.1% | -17.0
CCOC(=O)c1ccc(-n2c(CCC(=O)O)ccc2-c2ccccc2)cc1O | / | -9.6% | / | -5.4% | -2.4% | 5.6
CN(C)CCNc1ccc(CO)c2oc3ccc(O)cc3c(=O)c12 | 0.0 | 10µM* | -30.1% | ? | -1.7% | -10.2
Brc1c(CSc2nncn2-c2ccccc2)nc2ncccn12 | -17.5 | 10.7% | -0.7% | 24.7% | 10µM* | -1.5
Cc1cc(C)c2c(N)c(C(=O)Nc3ncc(C)s3)sc2n1 | 15.3 | 1.26µM* | -27.0% | 247.4% | ? | -9.6
COc1ccc(-c2c3c(=O)n(C)c(=O)n(C)c3cn2-c2cc(OC)ccc2OC)cc1 | ? | 25.6% | 20.9% | -13.5% | 28.2µM* | -1.1
CCCOc1cccc(C2c3c(oc4ccc(F)cc4c3=O)C(=O)N2CCCN2CCOCC2)c1 (centres undefined) | / | -8.9% | -1.0% | 0.1% | 0.7% | 0.0
COc1ccccc1N1CCN(C(=O)c2cc3c(s2)-c2ccccc2OC3)CC1 | 38.6 | ? | 2.4% | -18.5% | 14.1µM* | 1.7
CSc1ccc(/C=C2\C=Cc3ccc([N+](=O)[O-])cc32)cc1 | / | / | / | / | -1.8% | /
N#CCCn1cc(/C=C2\NC(=S)N(c3ccccc3)C2=O)c(-c2ccc(-c3ccccc3)cc2)n1 | -22.0 | 7.94µM* | 0.5% | 1.0% | / | 0.5
Cc1cccc(C(=O)N(CCc2ccccc2)Cc2ccccc2)c1[N+](=O)[O-] | -5.9 | 3.16µM* | -4.3% | -19.2% | 0.1% | -1.3
Cc1ccc(CN(Cc2cccn2-c2nnc(N3CCCC3=O)s2)C(=O)Nc2cc(C)cc(C)c2)cc1 | / | 7.2% | / | -1.4% | -4.7% | -12.9
O=CN/C=C/c1cc(O)ccc1O | -20.3 | 7.1% | -1.6% | -9.5% | 22.4µM* | 0.3
COC(=O)C(Cc1c[nH]c2ccccc12)NC(=O)CNC(C)=O (centres undefined) | -53.3* | -9.2% | -13.6% | 4.6% | -1.6% | 1.4
Cc1ccc2c(c1)c1c(n2CC(O)Cn2nc(C)c(Br)c2C)CCCC1 (centres undefined) | -11.0 | ? | -17.1% | ? | -19.8% | 1.7
CCc1nc2nc(C)cc(Nc3cc(Cl)ccc3C)n2n1 | / | 6.7% | / | 7.8% | 0.3% | -3.2
COc1ccc(/C=C2/SC(=S)N(n3c(C)ccc3C)C2=O)cc1 | 18.1 | ? | -7.2% | -20.8% | -0.9% | 2.0
Cc1cccc(N2CCN(CC(O)COc3ccccc3Cl)CC2)c1 (centres undefined) | -75.5* | ? | -1.2% | -11.0% | -3.7% | 4.4
SMILES | DRD3 antagonist | GLP1R inv ag | GLP-1R agonist | GLP1R cytotox | ClpP mod | D3 ag
O=C1CCN(Cc2ccccc2)CCN1[C@H](CO)c1ccccc1 | -50.7* | 8.5% | 4.9% | 13.4% | -2.1% | -8.7
COC(=O)c1ccc(C(=O)OC)c(NC(=O)c2c(-c3ccccc3)c(-c3ccccc3)nn(C)c2=O)c1 | / | 14.1% | / | -7.1% | -6.8% | 8.2
CC1(C)C=Cc2cc3ccc(=O)oc3cc2O1 | 2.0 | 34.7% | 8.3% | -21.5% | 3.7% | -6.2
O=C(NCCN1CCN(c2cccc(Cl)c2)CC1)Nc1ccccc1C(F)(F)F | / | ? | / | 0.9% | -1.4% | -18.4
Cc1ccc(C)c(S(=O)(=O)Nc2ccc(C(=O)N3CCOCC3)cc2)c1 | -51.3* | 1.4% | -5.5% | 5.7% | 0.0% | -1.6
O=C(c1cccnc1)N1CCN(Cc2ccccc2Br)CC1 | -60.2* | 1.0% | 5.9% | 18.5% | -1.9% | -14.3
Cc1nc(C(=O)Nc2cc(F)cc(Cl)c2)sc1C1(C)CC(c2ccccc2)=NO1 (centres undefined) | 7.9 | ? | 5.2% | ? | -7.0% | 40.9*
Oc1c(CN2CCOCC2)cc(CN2CCOCC2)c(O)c1O | 2.4 | 8.8% | -2.8% | -8.1% | / | 18.6
CC(CN1CCCCC1)OC(=O)C(C)(c1ccccc1)c1ccccc1 (centres undefined) | -53.3* | ? | -15.0% | ? | -1.9% | -5.1
CCN(CC)CCCNC(=O)c1cn(CC)c2ccc(S(=O)(=O)N3CCC(C)CC3)cc2c1=O | / | -13.4% | -2.1% | -6.9% | -1.4% | -5.4
CC1CCN(CC(O)COc2cccc(F)c2)CC1 (centres undefined) | -57.1* | -8.1% | 7.7% | -4.7% | 1.0% | -21.6
CC(=O)c1cccc(NC(=O)COC(=O)c2ccc(S(C)(=O)=O)c([N+](=O)[O-])c2)c1 | ? | 6.7% | -5.4% | 0.2% | 0.6% | -17.1
COc1ccc(CCCc2nnc(SCC(=O)Nc3ccc(C)cc3)o2)cc1C | / | 6.1% | / | 13.7% | 2.5% | -6.4
Cc1nn(-c2nccs2)c2c1C(=O)CC(C)(C)C2Br (centres undefined) | 0.0 | 1.3% | -3.9% | 14.7% | -1.5% | -2.3
COC(=O)c1ccc(Sc2ccc(Cl)cc2)c(N)c1 | 7.6 | 0.0% | 2.6% | -4.7% | 25.1µM* | 3.2
CCOC(=O)c1ccc2[nH]c(C)c(C)c2c1 | 0.0 | -28.9% | 20.6% | 14.5% | -7.6% | -12.6
CCOC(=O)CC(NCc1ccc(OC)c(OCC)c1)c1ccc(C)cc1 (centres undefined) | -51.5* | -18.6% | 6.3% | 7.5% | / | -14.4
COc1cc([N+](=O)[O-])cc(/C=N/NC(=O)C(C)Nc2cccc3ccccc23)c1O (centres undefined) | -84.2* | ? | -15.5% | ? | 29.3% | -26.4
